Compound activity (PubChem BioAssay)
A selection: hits, their analogues and other compounds. The true share with any hit is near 3.5%.
FBW7 act – human FBW7 E3 ligase activation, primary screen | 650,000 compounds, 0.13% hits | Q969H0 | AlphaScreen FBW7–phospho-cyclin E peptide binding, activator screen | normalized activity (activation), % at 26.1 µM | AID 1259310; in the data active = normalized activity above about 1.9%;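 also: purified mutant Fbw7 with reduced substrate affinity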
MITF primary – blocks human microphthalmia-associated transcription factor | 650,000 compounds, 0.91% hits | O75030 | inhibition, % at 2.6 µM | AlphaScreen MITF homodimerization, bead proximity signal; in the data active = inhibition above about 50%
TEAD-YAP block – TEAD-YAP interaction inhibition | HEK-TIYL cells, TEAD-Gal4/YAP UAS-luciferase luminescence | inhibition, % at 9.12 µM | 640,000 compounds, 1.4% hits; in the data active = inhibition above about 32%
GPR151 ag – activators of human GPR151. Q8TDV0. PathHunter beta-arrestin GPR151 cells, luminescence. activation, % at 11.2 µM. 650,000 compounds, 1% hits. AID 1508602; in the data active = activation above about 4.9%
GPR151 confirm – confirmation of human GPR151 activators; AID 1508609; 6,700 tested, under 10 active; shares compounds with GPR151 ag; activation, % at 11.2 µM; GPR151 PathHunter beta-arrestin cells, luminescence, 90 min; % of EA-reagent control over plate median;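 active = mean percent activation across replicates above the confirmation screen cutoff of 4.91%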
GPR119 ag – GPR119 activation, counter-screen for GPR151 activators | shares compounds with GPR151 ag | GPR119 PathHunter beta-arrestin cells, luminescence, 90 min; 0 = compound-well median, 100 = enzyme-acceptor control | activation, % at 11.2 µM | 6,700 compounds, 0.3% hits | AID 1508611;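 active = mean percent activation in the counterscreen above 29.09%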;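 also: counterscreen on off-target GPR119 to flag nonselective hits from the GPR151 activator screen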
Target sequence (Q8TDV5 whole entry, looked up): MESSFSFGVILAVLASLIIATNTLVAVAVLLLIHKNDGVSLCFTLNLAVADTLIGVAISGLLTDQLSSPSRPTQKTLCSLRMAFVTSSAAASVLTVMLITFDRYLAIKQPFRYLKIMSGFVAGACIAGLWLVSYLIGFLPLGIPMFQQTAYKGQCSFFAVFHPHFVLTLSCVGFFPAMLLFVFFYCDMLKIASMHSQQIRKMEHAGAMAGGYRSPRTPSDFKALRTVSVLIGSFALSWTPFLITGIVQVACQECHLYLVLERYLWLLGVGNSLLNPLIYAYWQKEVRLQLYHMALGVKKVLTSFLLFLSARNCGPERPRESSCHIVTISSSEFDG
Hits are given with their value.

Results for COCCNC(=O)c1cc(C)nn1-c1ccccc1 ?
FBW7 act: inactive; MITF primary: inactive; TEAD-YAP block: inactive; GPR151 ag: inactive

Results for Cc1ccsc1CCNc1c(-c2ccccc2)c(=O)c1=O ?
FBW7 act: inactive; MITF primary: inactive; TEAD-YAP block: inactive; GPR151 ag: 5.2; GPR151 confirm: inactive; GPR119 ag: inactive

What do the screens show for `COc1cc(/C=N/Nc2ccc3nnc(C)n3n2)ccc1O`?
FBW7 act: inactive; MITF primary: inactive; TEAD-YAP block: inactive; GPR151 ag: 8.9; GPR151 confirm: inactive; GPR119 ag: inactive

How did O=[N+]([O-])c1ccccc1OCCOCCn1cncn1 do in these assays?
FBW7 act: inactive; MITF primary: inactive; TEAD-YAP block: inactive; GPR151 ag: inactive

How did COc1ccc(CCNC(=O)COc2ccc(C(C)C)cc2)cc1 do in these assays?
FBW7 act: inactive; MITF primary: inactive; TEAD-YAP block: inactive; GPR151 ag: 6.7; GPR151 confirm: inactive; GPR119 ag: inactive

Results for COC(=O)C1=C(C)NC2=C(C(=O)CC(c3cccs3)C2)C1c1cccc(O)c1 (stereo not drawn) ?
FBW7 act: inactive; MITF primary: inactive; TEAD-YAP block: inactive; GPR151 ag: inactive

Results for COc1cccc2ccc(CN3CCN(C4CCN(C(C)C)CC4)C(CCO)C3)nc12 (stereo not drawn) ?
FBW7 act: inactive; MITF primary: inactive; TEAD-YAP block: inactive; GPR151 ag: 9.0; GPR151 confirm: inactive; GPR119 ag: inactive

What do the screens show for `O=C(NCc1ccco1)C1c2ccccc2C(=O)N2CCc3ccccc3C12` (stereo not drawn)?
FBW7 act: inactive; MITF primary: inactive; TEAD-YAP block: inactive; GPR151 ag: inactive

Results for CC12CCCCC1C2C(=O)N/N=C\c1cccs1 (stereo not drawn) ?
FBW7 act: inactive; MITF primary: inactive; TEAD-YAP block: inactive; GPR151 ag: inactive

What do the screens show for `OCCC1CN(Cc2ccc(-n3cccn3)cc2)CCN1Cc1cccs1` (stereo not drawn)?
FBW7 act: inactive; MITF primary: inactive; TEAD-YAP block: inactive; GPR151 ag: inactive

What do the screens show for `COCCNC(=O)C1=C(C)C(=O)OC12CCC(C)CC2` (stereo not drawn)?
FBW7 act: inactive; MITF primary: inactive; TEAD-YAP block: inactive; GPR151 ag: inactive

What do the screens show for `O=c1c(NC2CC2)c(N2CCN(c3ccc4cccc(-c5ccccc5F)c4n3)CC2)c1=O`?
FBW7 act: inactive; MITF primary: inactive; TEAD-YAP block: 60.2; GPR151 ag: 5.3; GPR151 confirm: inactive; GPR119 ag: 31.0

What do the screens show for `COc1ccc(Cc2nnc(N/N=C/c3cccc([N+](=O)[O-])c3)[nH]c2=O)cc1OC`?
FBW7 act: inactive; MITF primary: inactive; TEAD-YAP block: inactive; GPR151 ag: inactive

How did CC1=NN(c2ccc(C)cc2)C(=O)/C1=C\N(C)C do in these assays?
FBW7 act: inactive; MITF primary: inactive; TEAD-YAP block: inactive; GPR151 ag: inactive

What do the screens show for `COC(=O)c1ccccc1NC(=O)COc1ccc(C=O)cc1`?
FBW7 act: inactive; MITF primary: inactive; TEAD-YAP block: inactive; GPR151 ag: 8.0; GPR151 confirm: inactive; GPR119 ag: inactive

Results for CS(=O)(=O)NCC1CCC(C(=O)NC2CCN(Cc3ccccc3)CC2)CC1 (stereo not drawn) ?
FBW7 act: inactive; MITF primary: inactive; TEAD-YAP block: inactive; GPR151 ag: 5.6; GPR151 confirm: inactive; GPR119 ag: inactive

Results for COC(=O)c1cc2c(cc1NC(=O)NCc1noc3ccccc13)OCO2 ?
FBW7 act: inactive; MITF primary: inactive; TEAD-YAP block: inactive; GPR151 ag: 9.2; GPR151 confirm: inactive; GPR119 ag: inactive

How did CCCN1CCN(c2cc(NCCO)c3c4c(onc24)-c2ccccc2C3=O)CC1 do in these assays?
FBW7 act: inactive; MITF primary: inactive; TEAD-YAP block: inactive; GPR151 ag: inactive

What do the screens show for `CCOc1cc(/C=C/c2[nH]c(=O)[nH]c(=O)c2[N+](=O)[O-])ccc1O`?
FBW7 act: inactive; MITF primary: inactive; TEAD-YAP block: inactive; GPR151 ag: 6.5; GPR151 confirm: inactive; GPR119 ag: inactive

Results for NC(=O)N/N=C/c1cn(-c2ccccc2)nc1-c1cccs1 ?
FBW7 act: inactive; MITF primary: inactive; TEAD-YAP block: inactive; GPR151 ag: inactive

How did COc1ccc(C(=O)OC2CC(C)CCC2C(C)C)cc1[N+](=O)[O-] (stereo not drawn) do in these assays?
FBW7 act: inactive; MITF primary: inactive; TEAD-YAP block: inactive; GPR151 ag: inactive

Results for CC(=O)Nc1ccc(/C=C2\SC(=S)N(Cc3ccccc3)C2=O)cc1 ?
FBW7 act: inactive; MITF primary: inactive; TEAD-YAP block: inactive; GPR151 ag: inactive
